Results on 87 sequences are retold here after the supplement of paper PMC12636033.

± gives the standard deviation of the averaged measurements. In all, about 33,000 sequences were measured (“E-score (rank enrichment, -0.5 to 0.5)”: median about -0.0068, highest 2% from about 0.24 on). For the sample, the highest values were picked, then their nearest neighbours and some sequences at random.

The test system of the experiment is muMax20 (Max(13-93) K31hArg/K57hArg, M65Nle). Put plainly: PBM 8-mer E-score (E-score (rank enrichment, -0.5 to 0.5)); higher = stronger preferential binding. Here is the method: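 Protein binding microarray (universal PBM chip covering all 10-mers in fixed probe flanks) with chemically synthesized human Max(13-93) bHLH-LZ analogs (not full-length Max) bearing noncanonical residues (hArg, Tha, Aib, Nle at 65) and aromatic Cys staples. Read-out per 8-mer (and its reverse complement): E-score (rank-based enrichment, -0.5 to 0.5) and Z-score of median probe intensity.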
For AGCTCTTG, the “PBM 8-mer E-score” value amounted to 0.00816 ± 0.055.
The same measure for GATGTGCA: 0.03 ± 0.16; for CCCACAAA: 0.183 ± 0.015; for CAAGAACA: -0.0329 ± 0.2.
As for CCCACGCG, the figure is 0.246 ± 0.025; as for ATTAATAC, 0.266 ± 0.021; as for GTGTACAA, 0.1868 ± 0.0017.
Consider AGAATCGA, for which the “PBM 8-mer E-score” value was -0.018 ± 0.077.
The same measure for GGACTGTA: 0.00313 ± 0.055; for ACGCTAAG: -0.149 ± 0.038; for CAATATTC: 0.0728 ± 0.011.
CTTAATAC: the “PBM 8-mer E-score” value turned out to be 0.214 ± 0.041.
As for CCACATGA, the figure is 0.225 ± 0.1.
The same measure for AACGTGGG: 0.184 ± 0.14; for ATTGTTTA: 0.103 ± 0.011; for AGCTTGCA: -0.0404 ± 0.11.
For the sequence GCACATAA, the “PBM 8-mer E-score” value is 0.151 ± 0.038.
For the sequence AGCACTAG, the “PBM 8-mer E-score” value was determined as 0.0808 ± 0.12.
ATTCCACA: the “PBM 8-mer E-score” value is 0.101 ± 0.1.
Take CACGCGGA: the “PBM 8-mer E-score” value worked out at 0.289 ± 0.066.
The same measure for ACGCGTGA: 0.148 ± 0.14; for CAATCACA: 0.122 ± 0.095; for CAAGCATA: 0.064995 ± 4.9e-05.
Take GATATTAC: the “PBM 8-mer E-score” value was found to be 0.121 ± 0.015.
The same measure for ATTCTTTC: 0.176 ± 0.02; for AACGCGTG: 0.144 ± 0.01; for GGATGGGA: 0.00739 ± 0.13.
As for GGACGTGA, the figure is -0.122 ± 0.048.
As for TAAAAATA, the figure is 0.131 ± 0.048; as for ACGTGGCG, 0.165 ± 0.085.
Turning to CTCGTACA, the “PBM 8-mer E-score” value came out at 0.041 ± 0.08.
The same measure for CGGTCGGC: -0.2874 ± 0.0021.
With CATAAATA, the “PBM 8-mer E-score” value came out at 0.318 ± 0.035.
As for ACGCACGA, the figure is 0.0808 ± 0.025; as for AATAATAC, 0.16 ± 0.018; as for ACAAAGAC, 0.226 ± 0.034.
ATTTACCC: the “PBM 8-mer E-score” value was found to be 0.0541 ± 0.029.
As for TCCCTAGA, the figure is -0.0505 ± 0.13.
Regarding ATCTGACG, the “PBM 8-mer E-score” value was determined as -0.0395 ± 0.07.
The same measure for AAATATAC: 0.209 ± 0.032; for ATAAGAAC: 0.24 ± 0.081.
Consider CAAGTGTA, for which the “PBM 8-mer E-score” value worked out at 0.244 ± 0.042.
The same measure for ATTGATCG: 0.103 ± 0.027; for AAATAAAA: 0.252 ± 0.023; for CTGTTACA: 0.0334 ± 0.0084.
Consider ATCACACC, for which the “PBM 8-mer E-score” value is 0.12 ± 0.065.
Take ATTGTGGA: the “PBM 8-mer E-score” value was found to be 0.0503 ± 0.16.
ACGTGCGC: the “PBM 8-mer E-score” value was determined as 0.241 ± 0.014.
As for ATACACAC, the “PBM 8-mer E-score” value amounted to 0.208 ± 0.053.
Take ACGTGTCT: the “PBM 8-mer E-score” value worked out at 0.326 ± 0.036.
Regarding CACGCGTC, the “PBM 8-mer E-score” value is 0.208 ± 0.048.
As for TCGAAACA, the figure is 0.00709 ± 0.067.
The same measure for ATATTAAT: 0.238 ± 0.075; for TACACATA: 0.245 ± 0.037; for CATGCACG: 0.183 ± 0.026.
Consider ACGCACAG, for which the “PBM 8-mer E-score” value came to -0.11 ± 0.11.
Turning to GAGATGGC, the “PBM 8-mer E-score” value turned out to be 0.0296 ± 0.023.
In the case of ATGAATTG, the “PBM 8-mer E-score” value stood at 0.179 ± 0.062.
Consider ATCCAGAT, for which the “PBM 8-mer E-score” value was determined as 0.0236 ± 0.27.
Take CGTTCGAA: the “PBM 8-mer E-score” value is -0.071 ± 0.086.
As for TACAAATA, the figure is 0.313 ± 0.007; as for ACGTGTGA, 0.19 ± 0.11; as for GCTGATTA, 0.292 ± 0.073.
As to CTATACTA, the “PBM 8-mer E-score” value is 0.081 ± 0.083.
The same measure for CGACGGTC: -0.172 ± 0.15; for ACAACCAC: 0.033 ± 0.02.
As for TCTCCGAA, the figure is -0.233 ± 0.047; as for GATAATAA, 0.164 ± 0.034.
The same measure for AAATGTGT: 0.175 ± 0.1.
For AGTGTGAG, the “PBM 8-mer E-score” value was 0.163 ± 0.14.
With CCGTGACA, the “PBM 8-mer E-score” value was 0.0799 ± 0.03.
As for GGGGTACC, the figure is -0.196 ± 0.038.
As for CCACCGCA, the figure is -0.117 ± 0.1; as for GTGAGCGA, -0.125 ± 0.059.
Turning to ATGATGTA, the “PBM 8-mer E-score” value was determined as 0.171 ± 0.12.
The same measure for AACAGGGA: 0.0422 ± 0.055; for AGATGTTG: -0.125 ± 0.12.
The same measure for TAGGCCCA: -0.123 ± 0.016.
For the sequence GCATGGTA, the “PBM 8-mer E-score” value worked out at 0.142 ± 0.082.
The same measure for ACGTGTCC: 0.166 ± 0.052; for ACCTTGTA: 0.238 ± 0.077; for ATGTTTAC: 0.245 ± 0.073.
As for GGAGAAGA, the figure is 0.084 ± 0.0044; as for ACATGCGT, 0.243 ± 0.13; as for CCAAAACA, 0.231 ± 0.1.
The same measure for ATATTGAG: 0.0529 ± 0.069.
Take GAAAAGGC: the “PBM 8-mer E-score” value came out at 0.3 ± 0.074.
